# Activity calls are given as the source filed them.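 Rule for the calls, unless noted: active = fluorescence slope higher than the sample average by over 3 SD (cut at about -0.22 in these data, passing the limit was not always enough); inactive = the rest.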
# Test system: not listed separately
# Test: inhibitors of E-selectin induction by TNFa, primary screen, imaging, HUVEC, immunofluorescence, MLSMR starter and 10KST1 sets (AID 487;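 active = visually confirmed hit in the image check and inhibition above 20%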;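 for inhibition: signal is fraction of cell area covered by stained E-selectin grains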;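 for nuclei count: 100% = median nuclei count of all wells on the same plate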)
# Conditions: HUVEC TNFalpha-induced E-selectin immunofluorescence imaging, at 2 µM; inhibition: stronger effect = higher value; nuclei count: measured here: cell number, toxicity
SMILES,nuclei count,inhibition
CN(C)CC(=O)N1c2ccccc2CCc2ccc(NC(=O)c3ccc(N)cc3)cc21,108%,-115% (inactive)
CC1=C(C#N)C(=O)NC(C)(C)C1,109%,6.4% (inactive)
O=C(NCCO)c1scc2c1OCCO2,104%,-15.2% (inactive)
O=C(Cn1ccc2ccccc2c1=O)NCCC(=O)NC1CCN(Cc2ccccc2)CC1,129%,-130% (inactive)
CCOc1cc2[nH]c(=O)n(CCCCC(=O)N3CCCCCC3)c(=O)c2cc1OCC,89.8%,14.4% (inactive)
COc1nc(OC)nc(N2CCC(C(=O)NC3CCCCCC3)CC2)n1,110%,-6% (inactive)
Cc1ccccc1CN1CCNC1=O,138%,-69.6% (inactive)
CCC1(CC)C(=O)C(C)(C)C(=O)OC1c1cccs1 (stereo not given),110%,-18.3% (inactive)
O=C(NCc1ccccc1)N1CCn2c(nc3ccccc32)C1,111%,-13.3% (inactive)
CC1CCN(C(=O)CSc2nnc(-c3cccnc3)n2C2CCCCC2)CC1,134%,-34.6% (inactive)
CCCCNC(=O)Nc1ccnn1C1CCCCC1,105%,-34.1% (inactive)
COc1ccc(OC)c(C2=NOC(C(=O)NCCN3CCOCC3)C2)c1 (stereo not given),85.7%,-20.4% (inactive)
CCCc1n[nH]c2c1/C(=N/O)CC(c1ccccc1)C2 (stereo not given),110%,-7.4% (inactive)
CCOC(=O)C1CCN(C(=O)c2ccc(OC)cc2OC)CC1,86.8%,43.5% (inactive)
CN(CCCC(=O)Nc1ccncc1)S(=O)(=O)c1ccc(Cl)cc1,127%,-18.9% (inactive)
CCSc1ncc(C#N)c(=O)[nH]1,102%,-53.9% (inactive)
CCOc1ccccc1N1C(=O)CC(Sc2ncccc2C(=O)O)C1=O (stereo not given),136%,-111% (inactive)
COc1ccc(Cn2c(C)nc3c(c2=O)c2nc4ccccc4nc2n3Cc2ccco2)cc1,119%,-42.4% (inactive)
CCn1c2ccccc2c2cc(NC(=O)Cc3ccc(S(=O)(=O)N4CCOCC4)s3)ccc21,109%,-10.9% (inactive)
C/C(Cl)=C\Cn1c(NCCc2ccccc2)nc2c1c(=O)n(C)c(=O)n2C,96.4%,6.4% (inactive)
Cc1ccc2cc(CN(CC(C)C)C(=O)C3CCCO3)c(=O)[nH]c2c1 (stereo not given),147%,-62.4% (inactive)
COC(=O)C1(C(=O)OC)Sc2ccccc2C1=O,97.1%,30.1% (inactive)
CCn1c(CC(=O)Nc2cccc(OC)c2)nnc1SCC(=O)Nc1nccs1,112%,-129% (inactive)
O=C(O)CCc1ccc(-c2cccs2)n1NC(=O)c1ccco1,132%,-93.6% (inactive)
c1nc(NCC2CCCO2)c2[nH]cnc2n1 (stereo not given),118%,-27.3% (inactive)

# Target: Voltage-gated potassium channel subunit beta-2 (Rattus norvegicus) (UniProt P62483)
# Sequence (P62483 whole entry, looked up): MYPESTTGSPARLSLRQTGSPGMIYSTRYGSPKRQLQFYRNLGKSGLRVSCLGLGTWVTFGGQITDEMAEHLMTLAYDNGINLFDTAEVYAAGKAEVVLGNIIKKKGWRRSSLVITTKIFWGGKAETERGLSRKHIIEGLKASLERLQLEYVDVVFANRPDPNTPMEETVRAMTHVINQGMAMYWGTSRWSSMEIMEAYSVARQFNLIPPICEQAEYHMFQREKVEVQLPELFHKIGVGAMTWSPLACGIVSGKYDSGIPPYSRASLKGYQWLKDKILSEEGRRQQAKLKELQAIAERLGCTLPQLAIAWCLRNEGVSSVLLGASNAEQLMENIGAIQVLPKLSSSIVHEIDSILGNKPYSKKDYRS
# Test: KvBeta enzyme negative modulators, primary screen, biochemical, NADPH fluorescence (AID 622);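 note: slope of raw intensity against log time taken from 70 to 1610 s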
# Conditions: recombinant KvBeta, 4-cyanobenzaldehyde reduction, at 10 µM, stronger effect = higher value
row,SMILES,fluorescence slope
1,CC1=C(C(N)=O)C(c2ccc(Cl)cc2Cl)n2ncnc2N1 (stereo not given),-0.558 (inactive)
2,Cc1cc2c(s1)c1cnn(CC(=O)NCCc3ccccc3)c(=O)c1n2C,-0.236 (inactive)
3,CCc1c(C)nc(N2CCN(Cc3ccccc3)CC2)[nH]c1=O,-0.507 (inactive)
4,O=C1C2CCCN2C(c2ccc(Cl)cc2)N1c1nccs1 (stereo not given),-0.556 (inactive)
5,CCCCN(CC)S(=O)(=O)N1CCC(C(=O)NCc2ccc(F)cc2)CC1,-0.594 (inactive)
6,O=c1c2nnn(Cc3ccccc3)c2ncn1-c1ccccc1,-0.411 (inactive)
7,CNC(=O)CN(c1cc(C)ccc1OC)S(=O)(=O)c1ccc(C)cc1,-0.563 (inactive)
8,CCCCC(CC)C(=O)Nc1ccc(Cl)cn1 (stereo not given),-0.377 (inactive)
9,CCOC(=O)N1CCN(S(=O)(=O)c2ccc(Br)s2)CC1,-0.553 (inactive)
10,CC(=O)Nc1ccc(S(=O)(=O)n2cnc(C)c2)cc1,-0.584 (inactive)
11,Cc1ccc(S(=O)(=O)NCCCNC(=O)N2CCOCC2)cc1,-0.461 (inactive)
12,CC(=O)N(c1ccc(N(C(C)=O)S(=O)(=O)c2cccs2)cc1)S(=O)(=O)c1cccs1,-0.472 (inactive)
13,CCCCNC(=O)c1c(C)cc(=O)oc1C,-0.531 (inactive)
14,COC(=O)c1ccc(CSc2nc3ccccc3c(=O)n2Cc2ccco2)o1,-0.563 (inactive)
15,N#CCCCN1C(=O)C(O)(CC(=O)c2ccc3c(c2)OCCO3)c2ccccc21 (stereo not given),-0.567 (inactive)
16,CN(C)CC(=O)N1c2ccccc2CCc2ccc(NC(=O)c3ccc(N)cc3)cc21,-0.571 (inactive)
17,CC1=C(C#N)C(=O)NC(C)(C)C1,-0.413 (inactive)
18,O=C(NCCO)c1scc2c1OCCO2,-0.327 (inactive)
19,O=C(Cn1ccc2ccccc2c1=O)NCCC(=O)NC1CCN(Cc2ccccc2)CC1,-0.486 (inactive)
20,CCOc1cc2[nH]c(=O)n(CCCCC(=O)N3CCCCCC3)c(=O)c2cc1OCC,-0.437 (inactive)

row,SMILES,fluorescence slope
1,COc1nc(OC)nc(N2CCC(C(=O)NC3CCCCCC3)CC2)n1,-0.469 (inactive)
2,Cc1ccccc1CN1CCNC1=O,-0.558 (inactive)
3,CCC1(CC)C(=O)C(C)(C)C(=O)OC1c1cccs1 (stereo not given),-0.454 (inactive)
4,O=C(NCc1ccccc1)N1CCn2c(nc3ccccc32)C1,-0.413 (inactive)
5,CC1CCN(C(=O)CSc2nnc(-c3cccnc3)n2C2CCCCC2)CC1,-0.471 (inactive)
6,CCCCNC(=O)Nc1ccnn1C1CCCCC1,-0.56 (inactive)
7,COc1ccc(OC)c(C2=NOC(C(=O)NCCN3CCOCC3)C2)c1 (stereo not given),-0.62 (inactive)
8,CCCc1n[nH]c2c1/C(=N/O)CC(c1ccccc1)C2 (stereo not given),-0.594 (inactive)
9,CCOC(=O)C1CCN(C(=O)c2ccc(OC)cc2OC)CC1,-0.566 (inactive)
10,CN(CCCC(=O)Nc1ccncc1)S(=O)(=O)c1ccc(Cl)cc1,-0.584 (inactive)
11,CCSc1ncc(C#N)c(=O)[nH]1,-0.517 (inactive)
12,CCOc1ccccc1N1C(=O)CC(Sc2ncccc2C(=O)O)C1=O (stereo not given),-0.46 (inactive)
13,COc1ccc(Cn2c(C)nc3c(c2=O)c2nc4ccccc4nc2n3Cc2ccco2)cc1,-0.368 (inactive)
14,CCn1c2ccccc2c2cc(NC(=O)Cc3ccc(S(=O)(=O)N4CCOCC4)s3)ccc21,-0.502 (inactive)
15,C/C(Cl)=C\Cn1c(NCCc2ccccc2)nc2c1c(=O)n(C)c(=O)n2C,-0.286 (inactive)
16,Cc1ccc2cc(CN(CC(C)C)C(=O)C3CCCO3)c(=O)[nH]c2c1 (stereo not given),-0.565 (inactive)
17,COC(=O)C1(C(=O)OC)Sc2ccccc2C1=O,-0.571 (inactive)
18,CCn1c(CC(=O)Nc2cccc(OC)c2)nnc1SCC(=O)Nc1nccs1,-0.545 (inactive)
19,O=C(O)CCc1ccc(-c2cccs2)n1NC(=O)c1ccco1,-0.463 (inactive)
20,c1nc(NCC2CCCO2)c2[nH]cnc2n1 (stereo not given),-0.483 (inactive)

# — PubChem BioAssay
